Granule exo inh: blocks lytic granule exocytosis | inhibition, % at 10 µM | TALL-104 LAMP-1 surface exposure, flow cytometry; cells stimulated with thapsigargin and PMA | hit rate 0.66% among 360,000;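 active = inhibition above about 55%, limit read from the data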
TLR9-MyD88 inh: blocks human TLR9 binding to MyD88. Q9NR96+Q99836. CHO BLA complementation TLR9-MyD88, CCF4 FRET ratio. inhibition, % at 4.98 µM. hit rate 0.21% among 340,000. AID 504734;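 active = inhibition above the mean over all tested compounds plus 3 SD, cut at about 21% in these data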
PRMT1 FP inh: inhibitors of human PRMT1; Q99873; recombinant PRMT1, activity-based probe fluorescence polarization; inhibition, % at 2.79 µM; hit rate 1.3% among 370,000; AID 652257;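 active = inhibition above about 21% made by adding two undisclosed values, limit read from the data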
TLR4-MyD88 BLA: blocks binding of human TLR4 to MyD88; O00206+Q99836; HeLa CL3-4 TLR4/MyD88 BLA complementation, FRET ratio; inhibition, % at 8.4 µM; hit rate 0.18% among 200,000; in the data active = inhibition above about 25%
ABHD5 PLIN5 PPI: inhibitors of human ABHD5-perilipin-5 interaction; AID 602281; inhibition, % at 4 µM; Split G. princeps luciferase complementation, luminescence, 4 h; hit rate 0.78% among 360,000;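 active = inhibition above the mean inhibition across every tested compound plus 3 SD, cut at about 22% in these data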
Target sequence (Q00G26 whole entry, looked up): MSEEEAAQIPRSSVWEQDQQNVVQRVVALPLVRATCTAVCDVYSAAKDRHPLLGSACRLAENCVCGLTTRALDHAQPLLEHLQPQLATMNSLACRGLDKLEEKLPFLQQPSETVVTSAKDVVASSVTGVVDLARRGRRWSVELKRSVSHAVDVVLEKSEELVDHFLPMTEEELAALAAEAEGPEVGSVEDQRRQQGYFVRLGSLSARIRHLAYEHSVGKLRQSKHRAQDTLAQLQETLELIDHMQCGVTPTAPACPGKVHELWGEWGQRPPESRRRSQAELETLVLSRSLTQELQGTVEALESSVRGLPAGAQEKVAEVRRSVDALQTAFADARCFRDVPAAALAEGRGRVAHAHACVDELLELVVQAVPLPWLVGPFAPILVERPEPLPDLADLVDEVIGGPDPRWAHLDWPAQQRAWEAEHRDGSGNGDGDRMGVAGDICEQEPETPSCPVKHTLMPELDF
Target sequence (Q8WTS1 whole entry, looked up): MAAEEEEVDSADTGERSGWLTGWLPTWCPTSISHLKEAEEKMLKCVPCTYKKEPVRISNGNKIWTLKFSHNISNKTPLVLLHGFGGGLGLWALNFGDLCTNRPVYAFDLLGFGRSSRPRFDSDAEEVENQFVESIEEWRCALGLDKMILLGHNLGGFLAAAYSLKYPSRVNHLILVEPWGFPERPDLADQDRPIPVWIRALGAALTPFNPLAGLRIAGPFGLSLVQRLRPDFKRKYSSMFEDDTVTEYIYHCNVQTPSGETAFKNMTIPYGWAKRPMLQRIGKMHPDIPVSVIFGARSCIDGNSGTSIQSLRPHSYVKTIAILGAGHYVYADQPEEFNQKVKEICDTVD
NOD2-RIPK2 inh: blocks binding of human NOD2 to RIPK2; AID 624267; inhibition, % at 4.98 µM; hit rate 0.38% among 360,000; O43353; CHO BLA complementation NOD2-RIPK2, CCF4 ratio; in the data active = inhibition above about 21%
PRMT1 inh conf: confirmation of human PRMT1 inhibitors | shares compounds with PRMT1 FP inh | recombinant His-PRMT1, activity-based probe fluorescence polarization | inhibition, % at 2.79 µM | hit rate 42% among 3,300 | AID 687036;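 active = mean inhibition across replicates above the hit cutoff derived for the earlier primary screen, cut at about 22% in these data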
Hits are given with their value; – = inactive; · = not tested or not shown. Compounds with a hit are over-represented: about 2.6% of the library has one in this group of screens.

SMILES	Granule exo inh	TLR9-MyD88 inh	PRMT1 FP inh	TLR4-MyD88 BLA	ABHD5 PLIN5 PPI	NOD2-RIPK2 inh	PRMT1 inh conf
O=C(CSc1nnc(CNC(=O)c2ccco2)o1)Nc1nc2ccccc2s1	–	–	56	–	–	–	–
CCOC(=O)[C@@]12CCCC3=C1N(CCC3)C(=O)[C@H]2CC(=O)NCc1ccc(OC)c(OC)c1	·	·	–	·	·	·	·
CN(c1ncc(C(F)(F)F)cc1Cl)N1C(=O)C2ONC3(C(=O)CC(C)(C)CC3=O)C2C1=O (stereo not given)	–	–	72.2	–	–	–	–
Cc1nnc(SCC2=C(C(=O)O)N3C(=O)C(NC(=O)Cn4nc(C(F)F)c(Cl)c4C)C3SC2)s1 (stereo not given)	–	–	28	–	–	–	39
O=C(O)C1Nc2c(C(F)(F)F)ccc(Cl)c2C2C=CCC12 (stereo not given)	–	–	33	·	–	–	28
O=C(CNS(=O)(=O)c1cccc(F)c1)OCC(=O)N1CCCC1=O	–	–	–	·	–	–	·
COc1ccc2nc(NC(=S)N(C)C)sc2c1	–	–	28	–	–	–	–
C[C@H](O)[C@@H]1C(=O)N2CCc3c([nH]c4cccc(-c5ccccc5)c34)[C@@H]2C[C@@H]1N(C)C(=O)NC1CCCCC1	·	·	–	·	·	·	·
COc1ccc(C(CNC(=O)CSc2ccccc2C)N(C)C)cc1 (stereo not given)	–	–	–	·	–	–	·
COc1cccc(C=Cc2nccc3ccccc23)c1OC	–	–	–	·	–	–	·
COc1ccc([N+](=O)[O-])cc1NC(=O)CSc1nc(C)cc(C)n1	–	–	54	–	–	–	45
CCCCCC(=O)NC1CCCCN(Cc2ccccc2C)C1=O (stereo not given)	·	·	–	·	·	·	·
COc1ccc(N2C(=O)CC(n3c(CCCCO)nc4ccccc43)C2=O)cc1 (stereo not given)	–	–	25	–	–	–	–
COc1ccc(C2CC(=O)C(c3ccc(F)cc3)=CN2Cc2ccccc2)cc1 (stereo not given)	·	·	–	·	·	·	·
COc1c(O)cccc1[C@@H](O)C1CCN(CCc2ccc(F)cc2)CC1	–	–	36	·	–	–	–
COc1ccccc1NC(CC(=O)c1ccccc1)C(=O)OCC(=O)c1ccc(F)cc1 (stereo not given)	–	–	35	–	–	–	–
Cc1ccccc1NC(=O)CC1SC(=NC2CCCCC2)NC1=O (stereo not given)	–	–	32	–	–	–	–
COC(=O)c1ccccc1NC(=O)c1nc(S(=O)(=O)Cc2ccccc2)ncc1Cl	–	–	–	·	–	–	·
CCOc1ccccc1NC(=O)c1nc(S(=O)(=O)Cc2cccc(C)c2)ncc1Cl	–	–	–	·	–	–	·
O=C(/C=C(\Nc1ccc(Cl)c(C(F)(F)F)c1)c1ccccc1)c1ccccc1	·	·	–	·	·	·	·
CNC(=O)c1sc(N2N=C3/C(=C\c4ccccc4)CCCC3C2c2ccccc2)nc1C (stereo not given)	–	–	–	·	–	–	·
Cn1sc2ccccc2c1=O	–	–	71	·	–	–	77
CC1=C(O)C(=O)C(c2c(C)cc(C)c(Br)c2C)=C(O)C1=O	–	–	25	·	–	–	23
NC(=O)CN1C(=O)/C(=c2\sc3nc(=O)c(Cc4ccccc4)nn3c2=O)c2ccccc21	–	·	45.1	·	–	–	39.6
COc1ccc2nc(-c3ccc(CN4CCC(c5nc6ccccc6[nH]5)CC4)cc3)c(-c3ccccc3)nc2c1	·	·	–	·	·	·	·
SMILES	Granule exo inh	TLR9-MyD88 inh	PRMT1 FP inh	TLR4-MyD88 BLA	ABHD5 PLIN5 PPI	NOD2-RIPK2 inh	PRMT1 inh conf
CCC(Oc1ccccc1)C(=O)Nc1nc2ccccc2[nH]1 (stereo not given)	–	–	26.3	–	–	–	–
Cc1ccc(S(=O)(=O)N(C)[C@H]2C[C@H]3c4cc(-c5ccc6c(c5)OCO6)ccc4CCN3C[C@H]2[C@H](C)O)cc1	·	·	–	·	·	·	·
CCC(NC(=O)CCCN1C(=O)COc2ccc(C)cc21)c1ccccc1 (stereo not given)	·	·	–	·	·	·	·
O=C(COC(=O)c1c(F)cccc1F)Nc1ccc2[nH]c(=O)[nH]c2c1	–	–	–	–	–	–	·
Cc1nnnn1/C(=C\c1ccccc1)C(=O)OCC(=O)NC(C)(C)C	–	–	–	–	–	–	·
COc1ccc(NC(=O)C(C2CC2)n2c(=O)c(-c3ccco3)nc3ccccc32)cc1 (stereo not given)	–	·	–	·	–	–	·
COc1ccc(N2C(=O)CSC(c3ccccc3)C2=O)cc1 (stereo not given)	–	–	–	–	–	–	·
COC(=O)C1CSc2[nH]c(=O)sc2C1c1ccccc1 (stereo not given)	–	–	46	–	–	–	26
CC1(C(=O)NCc2ccc(C(F)(F)F)cc2)CCN1Cc1c(F)cccc1F (stereo not given)	–	·	–	·	–	–	·

Compound activity: PubChem, several laboratories
